# Laboratory results as given in the supplement of paper PMC8975748.
# Counter-ions that a name gives are not always drawn. ± gives the standard deviation of the averaged measurements.
# Key:
# [1] = tested on: Saccharomyces cerevisiae BY4741 SeMeCo community; experiment: mean cell size (pixel area) (pixels); higher = larger cells; conditions: 10 µM; 24 h; SM minimal medium
# Procedure, shortened: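 A Saccharomyces cerevisiae BY4741 community carrying four plasmids, each with a fluorescent marker and each complementing one auxotrophy, was exposed for 24 h to drug at a final 10 µM in SM medium in acoustically predosed 384-well plates. The overnight preculture (OD600 = 1.0) was diluted to OD600 = 0.3 before 70 µl was added per well. Cells were then fixed with paraformaldehyde, imaged by automated confocal microscopy and analysed in Harmony to derive mean cell pixel area per well, averaged over 3 replicates. Same SeMeCo high-content imaging drug screen: Selleck FDA-approved drugs at 10 µM, 24 h in SM medium, 384-well plates, 3 replicates.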
# [2] = tested on: Saccharomyces cerevisiae BY4741 SeMeCo community; experiment: z-score of prototroph abundance vs DMSO median; higher = larger share of this subpopulation than in DMSO controls; conditions: 10 µM; 24 h; SM minimal medium; subpopulation (auxotrophy): Prototroph
# Procedure, shortened: (§1)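 A community of Saccharomyces cerevisiae BY4741 was built from four plasmids that each restored one auxotrophy and encoded a distinct fluorescent protein. Pre-grown overnight to OD600 1.0 and diluted to 0.3, it was dispensed at 70 µl into 384-well plates acoustically predosed with library drugs for a final 10 µM, and grown 24 h in minimal SM medium. Cells were then paraformaldehyde-fixed and imaged by automated confocal microscopy. Thresholds and autofluorescence correction came from single-auxotroph fluorescent strains, and each subpopulation's abundance was scored as a z-score relative to the vehicle-well median.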
# [3] = tested on: Saccharomyces cerevisiae BY4741 SeMeCo community; experiment: z-score of subpopulation abundance vs DMSO median, subpopulation auxotrophic for M; higher = larger share of this subpopulation than in DMSO controls; conditions: 10 µM; 24 h; SM minimal medium; subpopulation (auxotrophy): M
# Procedure, shortened: as §1
# [4] = tested on: Saccharomyces cerevisiae BY4741 SeMeCo community; experiment: z-score of subpopulation abundance vs DMSO median, subpopulation auxotrophic for L; higher = larger share of this subpopulation than in DMSO controls; conditions: 10 µM; 24 h; SM minimal medium; subpopulation (auxotrophy): L
# Procedure, shortened: as §1
# [5] = tested on: Saccharomyces cerevisiae BY4741 SeMeCo community; experiment: z-score of subpopulation abundance vs DMSO median, subpopulation auxotrophic for H; higher = larger share of this subpopulation than in DMSO controls; conditions: 10 µM; 24 h; SM minimal medium; subpopulation (auxotrophy): H
# Procedure, shortened: as §1
# [6] = tested on: Saccharomyces cerevisiae BY4741 SeMeCo community; experiment: z-score of subpopulation abundance vs DMSO median, subpopulation auxotrophic for LU; higher = larger share of this subpopulation than in DMSO controls; conditions: 10 µM; 24 h; SM minimal medium; subpopulation (auxotrophy): LU
# Procedure, shortened: as §1
# [7] = tested on: Saccharomyces cerevisiae BY4741 SeMeCo community; experiment: z-score of subpopulation abundance vs DMSO median, subpopulation auxotrophic for LM; higher = larger share of this subpopulation than in DMSO controls; conditions: 10 µM; 24 h; SM minimal medium; subpopulation (auxotrophy): LM
# Procedure, shortened: as §1
# [8] = tested on: Saccharomyces cerevisiae BY4741 SeMeCo community; experiment: z-score of subpopulation abundance vs DMSO median, subpopulation auxotrophic for HM; higher = larger share of this subpopulation than in DMSO controls; conditions: 10 µM; 24 h; SM minimal medium; subpopulation (auxotrophy): HM
# Procedure, shortened: as §1
# [9] = tested on: Saccharomyces cerevisiae BY4741 SeMeCo community; experiment: z-score of subpopulation abundance vs DMSO median, subpopulation auxotrophic for HU; higher = larger share of this subpopulation than in DMSO controls; conditions: 10 µM; 24 h; SM minimal medium; subpopulation (auxotrophy): HU
# Procedure, shortened: as §1
# [10] = tested on: Saccharomyces cerevisiae BY4741 SeMeCo community; experiment: z-score of subpopulation abundance vs DMSO median, subpopulation auxotrophic for UM; higher = larger share of this subpopulation than in DMSO controls; conditions: 10 µM; 24 h; SM minimal medium; subpopulation (auxotrophy): UM
# Procedure, shortened: as §1
# [11] = tested on: Saccharomyces cerevisiae BY4741 SeMeCo community; experiment: z-score of subpopulation abundance vs DMSO median, subpopulation auxotrophic for HL; higher = larger share of this subpopulation than in DMSO controls; conditions: 10 µM; 24 h; SM minimal medium; subpopulation (auxotrophy): HL
# Procedure, shortened: as §1
# [12] = tested on: Saccharomyces cerevisiae BY4741 SeMeCo community; experiment: z-score of subpopulation abundance vs DMSO median, subpopulation auxotrophic for HLU; higher = larger share of this subpopulation than in DMSO controls; conditions: 10 µM; 24 h; SM minimal medium; subpopulation (auxotrophy): HLU
# Procedure, shortened: as §1
# [13] = tested on: Saccharomyces cerevisiae BY4741 SeMeCo community; experiment: z-score of subpopulation abundance vs DMSO median, subpopulation auxotrophic for HLM; higher = larger share of this subpopulation than in DMSO controls; conditions: 10 µM; 24 h; SM minimal medium; subpopulation (auxotrophy): HLM
# Procedure, shortened: as §1
# [14] = tested on: Saccharomyces cerevisiae BY4741 SeMeCo community; experiment: z-score of subpopulation abundance vs DMSO median, subpopulation auxotrophic for HUM; higher = larger share of this subpopulation than in DMSO controls; conditions: 10 µM; 24 h; SM minimal medium; subpopulation (auxotrophy): HUM
# Procedure, shortened: as §1
# [15] = tested on: Saccharomyces cerevisiae BY4741 SeMeCo community; experiment: z-score of subpopulation abundance vs DMSO median, subpopulation auxotrophic for LUM; higher = larger share of this subpopulation than in DMSO controls; conditions: 10 µM; 24 h; SM minimal medium; subpopulation (auxotrophy): LUM
# Procedure, shortened: as §1
# [16] = tested on: Saccharomyces cerevisiae BY4741 SeMeCo community; experiment: z-score of subpopulation abundance vs DMSO median, subpopulation auxotrophic for HLUM; higher = larger share of this subpopulation than in DMSO controls; conditions: 10 µM; 24 h; SM minimal medium; subpopulation (auxotrophy): HLUM
# Procedure, shortened: as §1
# [17] = tested on: Saccharomyces cerevisiae BY4741 SeMeCo community; experiment: z-score of subpopulation abundance vs DMSO median, subpopulation auxotrophic for U; higher = larger share of this subpopulation than in DMSO controls; conditions: 10 µM; 24 h; SM minimal medium; subpopulation (auxotrophy): U
# Procedure, shortened: as §1
SMILES,mean cell size [1],z-score of prototroph abundance [2],z-score of subpopulation abundance [3],z-score of subpopulation abundance [4],z-score of subpopulation abundance [5],z-score of subpopulation abundance [6],z-score of subpopulation abundance [7],z-score of subpopulation abundance [8],z-score of subpopulation abundance [9],z-score of subpopulation abundance [10],z-score of subpopulation abundance [11],z-score of subpopulation abundance [12],z-score of subpopulation abundance [13],z-score of subpopulation abundance [14],z-score of subpopulation abundance [15],z-score of subpopulation abundance [16],z-score of subpopulation abundance [17]
C[C@H]1COc2c(N3CCN(C)CC3)c(F)cc3c(=O)c(C(=O)O)cn1c23 [Levofloxacin hydrate],12.5 ± 0.29,-1.38,0.54,1.32,0.26,1.73,1.34,0.64,0.77,0.61,0.74,0.84,0.07,0.55,1.66,0.84,
NCCc1ccc(O)c(O)c1 [Dopamine HCl],12.4 ± 0.15,1.09,-0.7,-1.11,-0.34,-0.45,-0.73,-0.38,-0.79,-0.71,-1.06,-0.89,-0.89,-0.77,,-0.04,-0.48
Cn1nnnc1SCC1=C(C(=O)O)N2C(=O)[C@@H](NC(=O)[C@H](OC=O)c3ccccc3)[C@H]2SC1 [Cefamandole nafate],12.6 ± 0.23,-0.92,0.49,0.3,0.14,-1.46,0.72,0.71,0.51,2.08,0.65,0.38,-0.57,-0.54,0.16,0.78,
O=C(O)c1cccnc1Nc1cccc(C(F)(F)F)c1 [Niflumic acid],12.9 ± 0.17,-0.15,0.7,-0.68,-0.77,0.28,-0.15,-0.03,-0.46,-0.28,,-0.64,0.59,-0.49,0.4,-0.43,
CC(C)(C)C(=O)C(Oc1ccc(Cl)cc1)n1ccnc1 (centres undefined) [Climbazole],11.3 ± 0.047,-9.09,7.09,-2.61,2.84,-2.81,0.49,9.21,4.67,,2.46,1.28,12.1,9.71,5.42,8.88,
COc1cccc2c1C(=O)c1c(O)c3c(c(O)c1C2=O)C[C@@](O)(C(=O)CO)C[C@@H]3O[C@H]1C[C@H](N)[C@@H](O)[C@H](C)O1 [Epirubicin HCl],12.6 ± 0.2,-0.14,-4.59,1.16,,2.53,-0.38,-3.22,3.44,-0.97,2.24,2.87,0.2,0.3,,4.48,1.23
O=C1[C@@H]2[C@H]3CC[C@H](C3)[C@@H]2C(=O)N1C[C@@H]1CCCC[C@H]1CN1CCN(c2nsc3ccccc23)CC1 [lurasidone],12.19 ± 0.019,,-0.62,0.42,0.55,-0.67,0.39,-0.31,-0.35,-1.38,,-0.09,-0.11,-0.45,-0.46,-0.82,-1.4
CCCC(=O)OCOC(=O)C1=C(C)NC(C)=C(C(=O)OC)C1c1cccc(Cl)c1Cl (centres undefined) [Clevidipine Butyrate],12.4 ± 0.13,1.07,4.72,2.14,1.96,-5.98,3.42,2.78,-5.62,-5.87,2.31,-3.55,3.24,-4.83,-4.1,0.59,
O=C1CCc2ccc(OCCCCN3CCN(c4cccc(Cl)c4Cl)CC3)cc2N1 [Aripiprazole],12.3 ± 0.16,-0.84,0.38,1.13,0.82,0.61,1.05,0.47,1.26,0.58,1.38,1.16,0.77,0.36,,0.56,0.55
C(=C\c1ccccc1)/CN1CCN(C(c2ccccc2)c2ccccc2)CC1 [Cinnarizine],12.21 ± 0.081,-1.14,-1.68,0.22,-0.62,1.38,-0.47,-0.68,1.5,1.3,0.34,1.32,-0.32,1.64,,0.66,1.39
CN1CCN(CCCN2c3ccccc3Sc3ccc(C(F)(F)F)cc32)CC1 [Trifluoperazine 2HCl],12.1 ± 0.41,,-0.02,-0.42,-0.58,-0.4,-0.04,0.33,0.54,0.11,-0.59,-0.24,-0.79,0.42,0,-0.04,
CCN(CC)CCOc1ccc(C(=C(Cl)c2ccccc2)c2ccccc2)cc1 [Clomifene citrate],12.1 ± 0.14,-1.75,0.99,0.3,,1.04,1.33,1.75,,0.9,,2.19,1.37,1.42,,0.41,0.29
CN(C)CCc1c[nH]c2ccc(CS(=O)(=O)N3CCCC3)cc12 [Almotriptan Malate],12.4 ± 0.14,0.66,-0.37,0.74,,0.07,-0.71,-1.15,0,-0.12,-0.69,-0.86,-0.23,-0.91,-0.23,,-0.42
